Test results from PubChem BioAssay.
Calls of active or inactive are those of the source.

Legend:
[1] = A549 cell viability effects, profiling panel, calcein-AM fluorescence, 48 h, basal (AID 1162); settings: higher = more signal
[2] = adipocyte viability effects, profiling panel, cell-based, 3T3-L1 adipocytes, calcein-AM fluorescence, 48 h, basal (AID 1163); settings: 3T3-L1 adipocytes viability, higher = more signal
[3] = HepG2 cell viability effects, profiling panel, calcein-AM fluorescence, 48 h, basal (AID 1164); settings: higher = more signal
[4] = MM1S cell viability effects, profiling panel, calcein-AM fluorescence, 48 h, basal (AID 1165); settings: higher = more signal;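 note: viability of MM1S multiple myeloma cells under basal unstimulated conditions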
[5] = basal RPMI8226 viability, no added stimulus, profiling panel, cell-based, calcein-AM fluorescence, 48 h, PK04 Diversity Set (AID 1166); settings: RPMI8226 myeloma viability, higher = more signal;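 note: cells grown under basal conditions without added stimulus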
[6] = basal HepG2 mitochondrial membrane potential changes, profiling panel, cell-based, JC-1 fluorescence, 24 h, 100 nL compound (AID 1167); settings: higher = more signal
[7] = basal 3T3-L1 adipocyte mitochondrial potential changes, profiling panel, cell-based, JC-1 fluorescence, 3T3-L1 adipocytes, 24 h, 100 nL compound (AID 1168); settings: JC-1 mitochondrial fluorescence, higher = more signal, called active from +8 up or from −8 down
[8] = basal RPMI8226 mitochondrial membrane potential changes, profiling panel, cell-based, JC-1 fluorescence, 24 h, 100 nL compound (AID 1169); settings: RPMI8226 myeloma, JC-1 mitochondrial potential fluorescence, higher = more signal
[9] = basal MM1S mitochondrial membrane potential changes, profiling panel, cell-based, JC-1 fluorescence, 24 h, 100 nL compound (AID 1170); settings: higher = more signal
[10] = A549 lung cancer cell viability effects, profiling panel, resazurin fluorescence, 24 h, PK04 Diversity Set (AID 1171); settings: higher = more signal, called active from +8 up or from −8 down
Note: test concentration not given here.

Compound	z-score [1]	z-score [2]	z-score [3]	z-score [4]	z-score [5]	z-score [6]	z-score [7]	z-score [8]	z-score [9]	z-score [10]
CCOC(=O)[C@H](Cc1ccccc1)NC(=O)CCC1CC(OC(=O)NCc2ccc3c(c2)OCO3)CC2(CCCC(COC(=O)NCC(c3ccccc3)c3ccccc3)O2)O1 (stereo not given in full)	1.85	-0.683	-0.538	-3.38	-3.61	1.37	-0.717 (inactive)	-0.77	-1.95	0.174 (inactive)
Cn1c(=O)n2n(c1=O)[C@H]1[C@H](O)[C@@H]3O[C@@H]3C(=NOC[C@@H](O)COCc3ccco3)[C@H]1CC2	0.981	0.323	1.41	0.287	0.588	1.41	-0.439 (inactive)	-0.402	-0.397	-0.195 (inactive)
COC(=O)CC=C[C@H](C)[C@@H](OCc1ccccc1Br)C(C)C	0.921	0.0901	1.34	0.426	0.736	0.744	0.319 (inactive)	0.00667	-0.822	-0.307 (inactive)
[N-]=[N+]=NCc1ccccc1[C@@H]1OC(c2ccc(OCCCO)cc2)=N[C@]1(Cc1ccccc1)C(=O)N1CCOCC1	0.307	0.146	1.45	-1.2	-0.275	0.787	1.05 (inactive)	-1.39	-1.13	-1.14 (inactive)
CO[C@@H]1COC(=O)CC=C[C@@H](C)[C@@H]2C=C[C@@H](O)[C@@H](COC(=O)CC=C[C@H]1C)O2	0.852	0.572	1.4	0.349	1.01	1.33	0.95 (inactive)	-1.01	1.48	-0.299 (inactive)
CC(=O)OC[C@H]1O[C@H](CCON=C(C)CCC(=O)OC[C@H]2O[C@H](C#Cc3ccccc3)C=C[C@@H]2Oc2ccc(C)cc2)C=C[C@@H]1OC(C)=O	-0.572	0.442	0.229	-2.77	-2.73	-0.797	-0.942 (inactive)	-0.199	-0.738	0.016 (inactive)
CCN1C(=O)[C@H]2[C@H]3[C@H](O)[C@H](O)CC(=NOC(C)CN4CCCCc5nc(C)c(C)cc54)[C@@H]3CC[C@H]2C1=O (stereo not given in full)	-0.421	0.111	0.503	0.0768	0.173	-0.214	-1.21 (inactive)	-0.232	-0.0499	-0.378 (inactive)
COc1ccc(O[C@H]2C=C[C@@H](c3ccccc3)O[C@@H]2COC(=O)CCC(C)=NO[C@@H](C)c2cc(-c3c(C)cc(C)cc3C)no2)cc1	-0.845	0.0504	0.033	0.0731	-0.644	0.48	-1.34 (inactive)	0.129	-0.424	1.8 (inactive)
COCCOC(=O)N1C(=O)[C@@]2(c3cc(C#CCNC(N)=O)ccc31)[C@H](c1ccccc1OCCO)N1[C@H](c3ccccc3)[C@H](c3ccccc3)OC(=O)[C@H]1[C@@H]2C(=O)N1CCN(c2ncccn2)CC1	0.0249	0.457	1.37	0.541	1.12	-1.76	0.856 (inactive)	-0.847	-0.859	-1.27 (inactive)
CC(C)c1ccc(NN2C(C(O)c3ccc4c(c3)OCO4)C=CC3C(=O)N(c4ccccc4)C(=O)C32)cc1 (stereo not given)	-0.842	-0.293	0.367	-0.911	-0.369	-1.53	-0.462 (inactive)	0.337	0.186	-0.616 (inactive)
CC(CCC(=O)OC[C@H]1O[C@H](C#Cc2ccccc2)C=C[C@@H]1Oc1ccc(C)cc1)=NOC[C@@H](O)[C@H]1O[C@@H]2OC(C)(C)O[C@@H]2[C@H]1O	0.0105	-0.0958	0.0263	-0.567	-1.53	-0.791	-0.649 (inactive)	-0.0641	-1.26	-0.042 (inactive)
C[C@@H](c1ccccc1)N1C(=O)[C@H]2[C@H]3[C@H](O)[C@H](O)CC(=NNC(=O)OCc4ccccc4)[C@H]3CC[C@H]2C1=O	-0.34	-0.903	-0.208	-0.0615	0.127	-1.05	-0.0829 (inactive)	0.502	0.00989	-0.0339 (inactive)
CCCNC(=O)OC[C@H]1O[C@H](CCON=CC[C@@H]2C=C[C@H](OC(C)=O)[C@@H](COC(C)=O)O2)C=C[C@@H]1Oc1ccc(OC)cc1	0.51	-0.217	-0.24	-0.516	-1.28	-1.14	-1.12 (inactive)	-0.057	0.306	0.248 (inactive)
O=C1[C@H]2[C@H]3[C@H](O)[C@H](O)CC(=NO[C@@H]4O[C@H](CO)[C@@H](O)[C@H](O)[C@H]4O)[C@@H]3CC[C@H]2C(=O)N1Cc1ccccc1	0.255	-0.612	-0.379	-0.176	1.03	0.981	-0.173 (inactive)	-0.61	-1.98	0.222 (inactive)
CN(C)c1ccc(C(O)C2C=CC3C(=O)N(c4ccccc4)C(=O)C3N2Nc2ccccc2F)cc1 (stereo not given)	-0.225	-0.528	-0.799	-0.343	-1.18	-2.24	-1.08 (inactive)	0.109	-0.0359	-0.416 (inactive)
